Experimental data: PubChem BioAssay (NCATS)
“And” between values parts separate entries of the source, which are not always exact repeats. Equal entries are not always repeated. Inconclusive results are not listed. A call without a number means that no potency is given here. The source made the active and inactive calls. Unless noted, the call rests on the fitted dose curve; in most records, active means well fitted curve in the direction sought with a large enough effect; inconclusive means small, poorly fitted or top-dose-only effect, or another doubt; inactive means no such curve, though single readings can be large; an effect the other way counts as inactive or inconclusive.

Tests used:
[1] = qHTS assay for small molecule antagonists of retinoid X receptor alpha signaling (AID 588546; active means well fitted inhibition curve with a large enough effect in the signal ratio, with a control signal flat, not every such curve was filed as active; the % refers to the signal ratio;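 further: cells stimulated with 9-cis-retinoic acid as agonist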); details: HEK293T RXRa-UAS-bla, beta-lactamase ratio, antagonist mode; measured here: W530 green channel, cytotoxicity proxy
Outline: (§1)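 Beta-lactamase reporter inhibition, read as CCF4 fluorescence ratio (ex 405, em 460/530 nm) after 2 h at RT. HEK293T UAS-bla cells, 2500/well, were stimulated with 9-cis-RA at 500 or 100 nM final alongside test compound for 18 h at 37 C.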

[2] = molecular target: Retinoic acid receptor RXR-alpha (Homo sapiens) (UniProt P19793); assay: as above; details: HEK293T RXRa-UAS-bla, beta-lactamase ratio, antagonist mode
Outline: as §1

[3] = qHTS assay for small molecule agonists of the antioxidant response element (ARE) signaling pathway measured by Nrf2-dependant transcriptional activity (AID 720636; active means well fitted curve in the direction sought with a large enough effect in the repeat runs; an effect the other way counts as inactive or inconclusive;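 further: HepG2 cells with an ARE-driven luciferase reporter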); details: ARE-luc HepG2, Nrf2 luciferase reporter, 16 h; series mostly up to 92.4 µM
Outline: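 Cells: ARE-luc HepG2 with Nrf2-responsive luciferase. Medium contained 1% dialyzed FBS. Compound exposure lasted 16 hr at 37 C and 5% CO2, followed by ONE-Glo luciferase detection.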

[4] = Cell Viability - SK-N-SH (AID 435; calls by dose curve;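 further: potency means the concentration at half of the fitted maximal effect; compound exposure lasted 40 h at 37 °C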); details: SK-N-SH neuroblastoma cell viability qHTS
Outline: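 Human neuroblastoma line, 40 h exposure at 37 °C, ATP quantified via luciferase luminescence; DMSO and 100 uM tamoxifen define 0 and 100% inhibition for AC50 fitting.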

[5] = Cell Viability - N2a (AID 540); details: N2a mouse neuroblastoma cell viability; at 92.2 µM (top of the series);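 further: cells exposed to compound for 40 h at 37 °C; nearly all actives have a fitted effect of over 45% in size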
Outline: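 First, 1500 N2a cells per well incubate 5 hr at 37 °C; next, compounds are added and incubated 40 hr at 37 °C; finally CellTiter-Glo is added and luminescence read after 20 min, with AC50 derived by Hill modeling.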

[6] = Cell Viability - SH-SY5Y (AID 544); details: SH-SY5Y neuroblastoma cell viability; viability change, negative = cytotoxic: at 92.2 µM (top of the series);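 further: cells exposed to compound for 40 hours; nearly all actives have a fitted effect of over 55% in size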
Outline: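 Cytotoxicity is scored as a concentration-dependent fall in intracellular ATP in human SH-SY5Y cells treated 40 hr in complete culture medium. Potency is expressed as AC50 from a Hill equation fit.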

[7] = Cellular Toxicity (caspase-3) HepG2 (AID 654); details: HepG2 caspase-3 activation, luminescence, 0% = DMSO only, 100% = tamoxifen; series mostly up to 92.2 µM;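 further: cells exposed to compound for 16 hours before reading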
Outline: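 qHTS, HepG2, 1500 cells/well, complete medium; cpd 16 h 37 °C; Caspase-Glo 3/7, 20 min RT; lum. Norm: DMSO vs 100 uM tamoxifen; AC50 Hill fit.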

[8] = Cellular Toxicity (caspase-3) Hek293 (AID 664); details: HEK293 caspase-3 activation, DMSO = 0%, 100 µM tamoxifen = 100%; series mostly up to 92.2 µM;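 further: cells exposed to compound for 16 h at 37 °C before readout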
Outline: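 Activation of caspase-3/7 is measured as increased luminescence from cleaved peptide-aminoluciferin substrate in HEK293 cells treated 16 hours at 37 °C. AC50 values come from Hill-equation fits of concentration-response data.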

[9] = Cellular Toxicity (caspase-3) NIH 3T3 (AID 666); details: NIH 3T3 caspase-3 activation, apoptosis/toxicity, 0% DMSO, 100% is 100 µM tamoxifen; series mostly up to 92.2 µM;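 further: caspase signal read after 16 h compound exposure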
Outline: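 Concentration-response qHTS in NIH 3T3 mouse fibroblasts scores caspase-3/7 activation as rising luminescence after 16 hr compound exposure. Signals are scaled between DMSO-only and 100 uM tamoxifen.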

[10] = Cell Viability - LYMP1-002 - Assay at 16 hr (AID 948); details: LYMP1-002 lymphoblastoid cell viability; series mostly up to 92.2 µM
Outline: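 In this qHTS, lymphoblastoid LYMP1-002 cells (human) receive compounds for 16 hr at 37 C. Viability is taken from CellTiter-Glo ATP luminescence, and AC50 derives from standard Hill fits.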

[11] = MultiTox-Fluor Cytotoxicity Assay - LYMP1-002 - Live Cells (AID 955); details: LYMP1-002 lymphoblastoid live-cell protease fluorescence viability; series mostly up to 46.1 µM;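 further: cells exposed to compound for 16 hours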
Outline: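 Cytotoxicity in the human lymphoblastoid line LYMP1-002 is measured as loss of live-cell protease activity after 16 h treatment in complete culture medium. AC50 is derived from Hill-equation fits of qHTS concentration-response data.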

[12] = MultiTox-Fluor Cytotoxicity Assay - LYMP1-003 - Live Cells (AID 962); details: LYMP1-003 lymphoblastoid cells, MultiTox-Fluor live-cell protease fluorescence; series mostly up to 92.2 µM;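 further: cells exposed to compound for 16 hours at 37 °C; cytotoxic hits lower the live-cell protease signal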
Outline: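 Cells plated at 2500 per well and incubated 5 hr; compounds added and incubated 16 hr at 37 C; MultiTox-Fluor reagent added for 60 min at room temperature; fluorescence of liberated AFC measured at 405/510 nm.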

[13] = Cell Viability - LYMP1-003 - Assay at 24 hr (AID 963); details: LYMP1-003 lymphoblastoid cell viability; series mostly up to 92.2 µM
Outline: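 Acute toxicity in LYMP1-003 lymphoblastoid cells: 24 hr compound treatment at 37 C, ATP measured with CellTiter-Glo after 30 min at room temperature. AC50 derived by fitting the Hill equation to qHTS titrations.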

[14] = Cell Viability - LYMP2-015 (AID 971); details: LYMP2-015 lymphoblastoid cell viability; series mostly up to 92.2 µM;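 further: cells exposed to compound for 24 h; nearly all actives have a fitted effect of over 55% in size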
Outline: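 Acute toxicity was scored as a concentration-dependent drop in intracellular ATP in lymphoblastoid cells after 24 hr compound exposure in complete medium. Detection used CellTiter-Glo luciferase luminescence.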

[15] = Cell Viability - LYMP2-025 (AID 976); details: LYMP2-025 lymphoblastoid cell viability; series mostly up to 92.2 µM;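 further: cells exposed to compound for 24 h at 37 °C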
Outline: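 In qHTS format, LYMP2-025 lymphoblastoid cells in complete culture medium received compound for 24 hr; ATP-based CellTiter-Glo signal gave viability, with AC50 derived by Hill equation.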

[16] = Cell Viability - LYMP2-002 (AID 977); details: LYMP2-002 lymphoblastoid cell viability, qHTS; series mostly up to 92.2 µM;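 further: compound exposure lasted 24 h at 37 °C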
Outline: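 Cytotoxicity is scored as concentration-dependent loss of cellular ATP in a human lymphoblastoid line after 24 hr compound treatment at 37 C. AC50 is obtained by modelling concentration-response data with the Hill equation.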

[17] = Cell Viability - LYMP2-006 (AID 978); details: LYMP2-006 lymphoblastoid cell viability, qHTS; series mostly up to 92.2 µM;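 further: cells exposed to compound for 24 hours; nearly all actives have a fitted effect of over 60% in size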
Outline: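 In this cytotoxicity screen, the human lymphoblastoid line grew in complete medium with test compounds for 24 hr at 37 C. Cellular ATP served as the viability signal.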

[18] = Cell Viability - LYMP2-008 (AID 980); details: LYMP2-008 lymphoblastoid cell viability, qHTS; series mostly up to 92.2 µM;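 further: cells exposed to compound for 24 h at 37 °C; nearly all actives have a fitted effect of over 60% in size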
Outline: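 Acute cytotoxicity is scored as concentration-dependent loss of cellular ATP in a human lymphoblastoid line after 24 hr treatment at 37 C. ATP is quantified by luciferase luminescence.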

[19] = Cell Viability - LYMP1-002 - Assay at 24 hr (AID 993); details: LYMP1-002 lymphoblastoid cells viability; series mostly up to 92.2 µM
Outline: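 qHTS, LYMP1-002 lymphoblastoid, 24 h cpd, 37 C, CellTiter-Glo ATP luminescence; AC50 via Hill eq.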

[20] = Cell Viability - LYMP1-002 - Assay at 40 hr (AID 994); details: LYMP1-002 lymphoblastoid cell viability; series mostly up to 92.2 µM; further: nearly all actives have a fitted effect of over 60% in size
Outline: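 Viability in the human lymphoblastoid line was measured as intracellular ATP via CellTiter-Glo after 40 hr compound exposure. Tetraoctylammonium bromide served as positive control.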

Chain of Retinoic acid receptor RXR-alpha (Homo sapiens) (P19793 whole entry, looked up): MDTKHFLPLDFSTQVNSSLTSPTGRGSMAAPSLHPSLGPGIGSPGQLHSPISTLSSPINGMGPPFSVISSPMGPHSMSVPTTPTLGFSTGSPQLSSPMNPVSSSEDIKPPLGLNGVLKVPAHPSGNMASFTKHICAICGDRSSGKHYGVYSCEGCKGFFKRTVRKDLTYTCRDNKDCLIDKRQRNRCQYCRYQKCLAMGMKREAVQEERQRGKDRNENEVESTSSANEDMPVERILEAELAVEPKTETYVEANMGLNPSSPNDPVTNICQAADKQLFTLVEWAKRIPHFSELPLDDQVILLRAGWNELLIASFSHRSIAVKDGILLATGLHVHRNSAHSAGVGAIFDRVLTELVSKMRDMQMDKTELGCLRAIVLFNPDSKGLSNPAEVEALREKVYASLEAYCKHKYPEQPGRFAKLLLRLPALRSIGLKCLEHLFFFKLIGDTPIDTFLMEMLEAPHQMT

Row | SMILES | max response [1] | max response [2] | outcome [3] | Potency [4] | activity change, negative = cytotoxicity [5] | Potency [6] | outcome [7] | outcome [8] | outcome [9] | Potency [10] | outcome [11] | Potency [12] | Potency [13] | Potency [14] | Potency [15] | Potency [16] | Potency [17] | Potency [18] | Potency [19] | Potency [20]
1 | CC(C)Nc1nc(Cl)nc(NC(C)C)n1 | -10.2% | -2.39% (inactive) | inactive | – | – | – | – | – | – | – | – | – | – | – | – | – | – | – | – | –
2 | CC(C)(C)OOC(C)(C)C | -12.4% | 11.6% (inactive) | inactive | > 92 µM (inactive) | -8.54% (inactive) | inactive | inactive | inactive | inactive | inactive | inactive | inactive | inactive | inactive | inactive | inactive | inactive | inactive | inactive | inactive
3 | c1ccc(-c2ccccc2)cc1 | -7.26% and -12.6% | -4.53% (inactive) and 7.05% (inactive) | inactive | > 92 µM (inactive) | -4.83% (inactive) | inactive | inactive | inactive | inactive | inactive | inactive | inactive | inactive | inactive | inactive | inactive | inactive | inactive | inactive | inactive
4 | C=CCOC(=O)c1ccccc1N | -12.2% | 2.96% (inactive) | inactive | > 92 µM (inactive) | 1.61% (inactive) | inactive | inactive | inactive | inactive | inactive | inactive | inactive | inactive | inactive | inactive | inactive | inactive | inactive | inactive | inactive
5 | Nc1ccc(Br)cc1 | 3.4% | 15.2% (inactive) | inactive | > 92 µM (inactive) | -2.5% (inactive) | inactive | inactive | inactive | inactive | inactive | inactive | inactive | inactive | inactive | inactive | inactive | inactive | inactive | inactive | inactive
6 | O=C=NC1CCCCC1 | -7.8% and -5.15% | 12.3% (inactive) and -18.1% (inactive) | inactive | > 92 µM (inactive) | -6.26% (inactive) and 7.73% (inactive) | inactive | inactive | inactive | inactive | inactive | inactive | inactive | inactive | inactive | inactive | inactive | inactive | inactive | inactive | inactive
7 | c1ccc2c(c1)CCCC2 | -8.06% | 7.45% (inactive) | inactive | > 92 µM (inactive) | 9.97% (inactive) | inactive | inactive | inactive | inactive | inactive | inactive | inactive | inactive | inactive | inactive | inactive | inactive | inactive | inactive | inactive
8 | CCOP(=S)(OCC)SCSC(C)(C)C | -10.4% and -6.52% | -12% (inactive) and 0.279% (inactive) | inactive | > 92 µM (inactive) | -4.96% (inactive) | inactive | inactive | inactive | inactive | inactive | inactive | inactive | inactive | inactive | inactive | inactive | inactive | inactive | inactive | inactive
9 | C=C(Cl)Cl | -3.44% | -1.27% (inactive) | inactive | > 92 µM (inactive) | 3.46% (inactive) | inactive | inactive | inactive | inactive | inactive | inactive | inactive | inactive | inactive | inactive | inactive | inactive | inactive | inactive | inactive
